What was measured:
[1] = test system: HCC1937; experiment: relative cell viability, compound + erastin, vs DMSO (fraction of DMSO control); higher = less growth inhibition; settings: 72 h
[2] = test system: MDA-MB-231; experiment: as above; settings: 72 h
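Further: viability read by CCK-8 kit in 96-well plates, part of a combination screen pairing lipid-metabolism-targeting compounds with erastin.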

SMILES	relative cell viability [1]	relative cell viability [2]
O=C(O)c1cc2c(Cl)c(N3CCN(S(=O)(=O)c4c(Cl)cccc4Cl)CC3)ccc2o1 [Vonafexor] + CCOc1ccccc1-n1c(C(C)N2CCN(C(=O)COc3ccc(Cl)cc3)CC2)nc2ccccc2c1=O [erastin]	0.846	0.989
COc1cc(N2CCN(C)CC2)ccc1Nc1ncc2c(n1)N(C1CCC1)C(=O)N(c1c(C)cccc1C)C2 + CCOc1ccccc1-n1c(C(C)N2CCN(C(=O)COc3ccc(Cl)cc3)CC2)nc2ccccc2c1=O [erastin]	0.56	0.586
Cc1nc(Nc2cnn(C3CCNCC3)c2)nc2c1N(C)C(=O)c1cc3ccccc3cc1N2C + CCOc1ccccc1-n1c(C(C)N2CCN(C(=O)COc3ccc(Cl)cc3)CC2)nc2ccccc2c1=O [erastin]	0.215	0.421
Cc1nc(-c2nc(-c3ccc(OC(F)(F)F)cc3)no2)nn1Cc1cccc(N2CCC(S(C)(=O)=O)CC2)c1 + CCOc1ccccc1-n1c(C(C)N2CCN(C(=O)COc3ccc(Cl)cc3)CC2)nc2ccccc2c1=O [erastin]	0.647	0.621
